MEKK2 WT-MEK5 – raises or lowers MEK5 binding to wildtype human MEKK2 PB1 domain; bead flow cytometry, Alexa488-MEK5 binding to MEKK2 WT; actives lie on both sides; binding response (% of control), % at 10 µM; hit rate 1.1% among 290,000; in the data active = binding response below about 67% or above about 130%
Arbovirus anti – antivirals against arbovirus infection | hit rate 0.37% among 200,000 | arbovirus infection cell-based antiviral screen | AID 1251 | inhibition, % at 10 µM; in the data active = inhibition above about 30%
MEKK3 PB1 HTS – raises or lowers MEK5 binding to the human MEKK3 PB1 domain; Q99759; binding response (% of control), % at 10 µM; AID 1529; bead-based flow cytometry, Alexa488-MEK5 binding to MEKK3; actives lie on both sides; 0 = blocked by unlabeled MEK5, 100 = vehicle; hit rate 1.4% among 290,000;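 active = binding response more than 3 SD above or below the average of its plate-row segment, actives on both sides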;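 note: Alexa488 bead fluorescence after subtracting the streptavidin-only scavenger bead signal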
Target sequence (Q99759 whole entry, looked up, the tested form may be a part): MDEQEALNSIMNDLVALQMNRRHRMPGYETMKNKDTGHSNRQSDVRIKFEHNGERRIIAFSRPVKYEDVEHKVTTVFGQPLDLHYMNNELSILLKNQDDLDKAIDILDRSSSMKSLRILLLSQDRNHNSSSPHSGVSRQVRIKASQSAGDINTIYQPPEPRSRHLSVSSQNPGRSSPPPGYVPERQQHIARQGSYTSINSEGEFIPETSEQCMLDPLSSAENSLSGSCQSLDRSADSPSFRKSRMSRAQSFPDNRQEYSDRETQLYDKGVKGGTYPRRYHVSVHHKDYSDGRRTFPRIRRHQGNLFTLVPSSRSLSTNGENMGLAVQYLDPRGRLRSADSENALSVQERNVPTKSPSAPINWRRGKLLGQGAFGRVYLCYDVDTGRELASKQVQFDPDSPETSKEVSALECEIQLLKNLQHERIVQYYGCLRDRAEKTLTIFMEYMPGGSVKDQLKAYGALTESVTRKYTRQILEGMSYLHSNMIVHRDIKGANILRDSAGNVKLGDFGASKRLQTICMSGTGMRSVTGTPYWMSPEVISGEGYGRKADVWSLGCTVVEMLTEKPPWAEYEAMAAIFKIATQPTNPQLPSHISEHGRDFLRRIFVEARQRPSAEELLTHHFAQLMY
MEKK2mut PB1 HTS – signal of MEK5 binding to mutant human MEKK2 PB1 domain | percent response, % at 10 µM | bead flow cytometry, Alexa488-MEK5 binding to MEKK2 mutant | hit rate 0.35% among 290,000; in the data active = percent response above about 24%, passing the limit was not always enough
Pf gametocyte – kills late stage P. falciparum gametocytes; P. falciparum stage V gametocytes, ATP luminescence, 24 h; inhibition, % at 10.9 µM; hit rate 0.065% among 150,000; AID 743093;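 active = inhibition above the mean plus 3 SD of compounds within the control limits, set per campaign, cut at about 38% in these data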;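 note: 0% = DMSO wells and 100% = medium only without gametocytes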
MEKK2wt confirm – raises or lowers MEK5 binding to wildtype human MEKK2, retest; bead flow cytometry, Alexa488-MEK5 binding to MEKK2 WT; actives lie on both sides; binding response (% of control), % at 10 µM; hit rate 2.4% among 5,900; shares compounds with MEKK3 PB1 HTS; in the data active = binding response below about 16% or above about 210%; inactive = in between
MEKK2mut-MEK5 – signal of MEK5 binding to mutant human MEKK2, retest; shares compounds with MEKK3 PB1 HTS; bead flow cytometry, Alexa488-MEK5 binding to MEKK2 mutant; percent response, % at 10 µM; hit rate 2% among 5,900; in the data active = percent response mostly above about 71%, no sharp cut-off; inactive = mostly below about 38%;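 note: higher means compound restores mutant binding toward wildtype level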
MEKK3 confirm – MEKK3-MEK5 PB1 inhibition, single concentration confirmation; shares compounds with MEKK3 PB1 HTS; bead flow cytometry, Alexa488-MEK5 binding to MEKK3; hits give low values; binding response (% of control), % at 10 µM; hit rate 1.8% among 5,900; AID 1894;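 active = binding response below 72% of control, or above a set upper limit, though filed actives all read lower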;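 note: 100% = DMSO only wells and 0% = binding blocked by excess unlabeled MEK5; lower values mean stronger disruption of MEK5 binding to MEKK3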
Active calls of the source: *; x = no result shown; [ ] = another dose, or the depositor's remark. In the library only some 2.4% were active in any assay of this set; here they are far more common.

SMILES	MEKK2 WT-MEK5	Arbovirus anti	MEKK3 PB1 HTS	MEKK2mut PB1 HTS	Pf gametocyte	MEKK2wt confirm	MEKK2mut-MEK5	MEKK3 confirm
CCS(=O)(=O)N1Cc2ccccc2CC1C(=O)Nc1ccc(OC)cc1 (centres undefined)	1.0*[inhibitor]	2.8	2.0*[inhibitor]	-23.0	-13.5	96.0	-4.0	97.0
Nc1ccc(CN2CCCCCC2)cc1	136.0*	-10.0	116.0	13.0	-17.4	41.0	-20.0	81.0
Cc1cccc(C)c1-n1c(C)nn(CC2CC2)c1=O	88.0	4.0	96.0	-7.0	-8.7	x	x	x
CCN1CCN(CCNC(=O)c2ccc(/C=C3/Sc4ccccc4N(Cc4ccccc4C)C3=O)cc2)CC1	203.0*	-25.0	104.0	54.0*	-4.4	193.0	67.0	110.0
Cc1cccc(NC(=O)CSc2nc3ccccc3c(=O)n2C)c1	100.0	x	98.0	-3.0	x	x	x	x
O=C(NCC(O)c1ccccc1)c1cccs1 (centres undefined)	101.0	x	100.0	4.0	x	x	x	x
CSc1ccc(NC(=O)NCCCN2CCC(Cc3ccccc3)CC2)cc1	162.0*	x	111.0	30.0*	x	185.0	40.0	112.0
COc1ccc(Sc2nc3ccccc3n3c(C(F)(F)F)nnc23)cc1	92.0	1.0	99.0	-1.0	-11.2	x	x	x
CC1CCN(S(=O)(=O)c2cccc(S(=O)(=O)N3CCCC3)c2)CC1	97.0	x	101.0	-5.0	x	x	x	x
COc1ccc(OC)c(-c2cc(C(F)(F)F)c3c(n2)sc2c(O)cc(=O)[nH]c23)c1	91.0	9.8	69.0*[inhibitor]	-1.0	11.7	87.0	-9.0	91.0
CCS(=O)(=O)c1ccc(O)c(NC(=O)COc2ccc(C)cc2)c1	106.0	-4.5	154.0*	0.0	x	109.0	7.0	101.0
CCn1nc(C)c(NS(=O)(=O)c2ccc(C)cc2)c1C	88.0	-2.2	73.0*[inhibitor]	2.0	x	104.0	7.0	107.0
COc1ccc(CNCCc2ccc(Cl)cc2)cc1OCc1ccccc1	2.0*[inhibitor]	-25.9	2.0*[inhibitor]	-83.0	x	145.0	23.0	108.0
CCOC(=O)c1cc(C(=O)OCC)c(=O)[nH]c1C	94.0	2.7	91.0	-1.0	x	x	x	x
CC(C)C(NC(=O)c1ccccc1)C(=O)N1CCCCCC1 (centres undefined)	100.0	x	102.0	-4.0	x	x	x	x
COc1ccc(C2=NO[C@@H]3[C@@H]4C[C@@H]([C@H]5C(=O)N(C)C(=O)[C@@H]45)[C@H]23)cc1	107.0	2.4	153.0*	2.0	x	101.0	-1.0	100.0
COC(=O)c1ccccc1NC(=S)N1CCN(c2ccccc2)CC1	104.0	x	108.0	8.0	x	x	x	x
CC(C)OC(=O)c1cc2c(=O)[nH]c(C(Cl)(Cl)Cl)nc2o1	103.0	-0.2	100.0	2.0	7.0	x	x	x
CCOC(=O)c1cccc(NC(=O)CSc2nncn2-c2ccccn2)c1	98.0	x	96.0	-6.0	x	x	x	x
CC(=O)Nc1nc(NC(=O)/C=C/c2ccccc2)n(-c2ccccc2)n1	105.0	-21.2	140.0*	2.0	3.6	104.0	-3.0	104.0
Cc1cc(=O)[nH]c(N/N=C/C2=C(N3CCOCC3)C(=C\c3ccc(Cl)cc3)/CC2)n1	112.0	-25.1	135.0*	2.0	6.8	101.0	-2.0	101.0
CC(C)[C@@H](C(=O)N[C@@H](C(=O)O)c1ccccc1)N1C(=O)N2CCc3c([nH]c4ccccc34)[C@@]2(C)C1=O	98.0	x	95.0	0.0	x	x	x	x
CC(C)(C)NC(=O)C(c1ccc(O)cc1)N(C(=O)CCC(=O)Nc1ccccn1)c1ccc(F)cc1 (centres undefined)	99.0	x	99.0	-1.0	x	x	x	x
CC(C)(C)C(=O)COC(=O)c1cc2ccccc2cc1O	76.0	2.2	67.0*[inhibitor]	-18.0	17.1	98.0	7.0	102.0
CCOc1cccc2sc(N(CCCN(C)C)C(=O)Cc3ccccc3)nc12	180.0*	-9.2	128.0	75.0*	22.2	133.0	31.0	113.0
SMILES	MEKK2 WT-MEK5	Arbovirus anti	MEKK3 PB1 HTS	MEKK2mut PB1 HTS	Pf gametocyte	MEKK2wt confirm	MEKK2mut-MEK5	MEKK3 confirm
COc1ccc(CNCCc2ccccc2)cc1OCC(N)=O	106.0	-3.7	98.0	7.0	5.9	x	x	x
Cc1ccc(CCN2CC(C(=O)NCCN3CCCCCC3)CC2=O)cc1 (centres undefined)	161.0*	-2.3	107.0	62.0*	x	151.0	72.0*	108.0
Cc1cccn2c(NC(=O)c3cccs3)c(-c3ccccc3)nc12	107.0	-5.9	138.0*	1.0	-2.6	101.0	3.0	104.0
O=C(Nn1cnnc1)c1cc(-c2cccc(Br)c2)nc2ccccc12	104.0	x	105.0	-3.0	10.9	x	x	x
CN1C(=O)[C@@H]2[C@@H]3C[C@@H]([C@H]4ON=C(c5ccc(Cl)cc5)[C@@H]34)[C@@H]2C1=O	101.0	-1.6	102.0	-1.0	-1.9	x	x	x
CCOc1cc(CNCc2ccccc2)ccc1OCc1ccc(Cl)cc1	160.0*	x	99.0	22.0	x	170.0	36.0	105.0
O=S(=O)(NCCOc1ccc(F)cc1)c1ccc2c(c1)OCCO2	2.0*[inhibitor]	21.4	2.0*[inhibitor]	-18.0	x	107.0	1.0	107.0
Cn1c(SCC(=O)NCC2CCCO2)nc2c(c1=O)SCC2 (centres undefined)	105.0	x	103.0	6.0	x	x	x	x
COc1ccccc1CCc1nnc(CCC(=O)NC(C)Cc2cccnc2)o1 (centres undefined)	55.0	1.0	47.0*[inhibitor]	-16.0	4.9	101.0	3.0	105.0
Cc1cccc(Nc2nnc(SC/C(O)=C(\C#N)c3nc4ccccc4[nH]3)s2)c1C	94.0	28.5	96.0	-1.0	3.6	x	x	x
CCN(CC)CCNC(=O)CS(=O)Cc1nc(-c2ccc(Cl)cc2)oc1C (centres undefined)	62.0	10.2	49.0*[inhibitor]	-21.0	-24.1	111.0	12.0	109.0
O=C(NC(=S)Nc1ccc(CN2CCOCC2)cc1)c1cccc([N+](=O)[O-])c1	105.0	-3.4	145.0*	-1.0	x	106.0	2.0	105.0
CCOC(=O)C1CCCN(C(=O)c2csc(-c3ccc4c(c3)CCO4)n2)C1 (centres undefined)	101.0	x	104.0	-2.0	-26.6	x	x	x
Cc1ccc(NC2c3ncccc3C(=O)N2C2CCCCC2)cc1 (centres undefined)	100.0	11.2	97.0	6.0	x	x	x	x

Assay outcomes deposited in PubChem BioAssay by several laboratories.
